Results on 68 molecules are retold here after PubChem BioAssay AID2316 (Broad Institute, 2010).

In all, about 29,000 compounds went through this assay and fewer than 10 were called active. The rule behind the calls is not given here. These entries were drawn from the full list.

A short description of this assay: reversal of PD-1 mediated T-cell inhibition, primary screen, luminescence, primary human CD4 T cells, PD-L1 beads (AID 2316).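 Note: 0% = median vehicle wells and 100% = positive control.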 The settings on record: CellTiter-Glo 96 h, active compounds read high.
Turning to `O=C1OC(c2ccc(-c3ccccc3)cc2)=N/C1=C\c1ccco1`, the activation was 1.56% (inactive).

As for `C/C=C/c1ccc(OCCCSc2nc(C)cc(=O)[nH]2)c(OC)c1`, the activation is 2.94% (inactive).

As for `C[C@H]1CN([C@@H](C)CO)C(=O)Cc2cc(NC(=O)Nc3ccc4c(c3)OCO4)ccc2O[C@H]1CN(C)Cc1ccc(C(=O)Nc2ccccc2N)cc1`, the activation was -2.39% (inactive).

As for `C[C@@H]1CCCCO[C@@H](CN(C)C(=O)C2CCCCC2)[C@@H](C)CN([C@H](C)CO)C(=O)c2cc(NC(=O)c3ccccc3)ccc2O1`, the activation is -1.83% (inactive).

Consider `N#Cc1cc2c(nc1SCC(=O)Nc1ccccc1C(F)(F)F)CCCCC2`, for which the activation was 1.79% (inactive).

`Cc1noc(C)c1NC(=O)Nc1cccc2c1O[C@@H](CN(C)C(=O)Nc1ccc(C(F)(F)F)cc1)[C@@H](C)CN([C@@H](C)CO)C2=O`: the activation is -0.0327% (inactive).

As to `C[C@H](CO)N1C[C@H](C)[C@H](CN(C)S(C)(=O)=O)Oc2ccc(NC(=O)CCCN(C)C)cc2C1=O`, the activation is 0.789% (inactive).

In the case of `C[C@H](CO)N1C[C@H](C)[C@H](CN(C)CC2CCCCC2)Oc2ccc(NC(=O)CCCCCC(=O)Nc3ccccc3N)cc2CC1=O`, the activation was -0.694% (inactive).

For the molecule `Cc1cccc(NC(=O)CSc2nc3c(cc2C#N)CCCCC3)c1`, the activation was -3.01% (inactive).

As to `O=C(CSc1nnc(-c2ccccc2)c(-c2ccccc2)n1)Nc1ccccc1`, the activation was 1.51% (inactive).

`C[C@H]1CN([C@@H](C)CO)C(=O)c2cc(NC(=O)Cn3cnnn3)ccc2O[C@@H]1CN(C)CC1CCCCC1`: the activation was 1.73% (inactive).

Take `CCCC1CCC(c2ccc(OC(=O)c3ccco3)cc2)CC1` (stereo not drawn): the activation was -0.337% (inactive).

In the case of `CC(=O)c1c(C)nn(CC(O)COc2ccc3cc(Br)ccc3c2)c1C` (stereo not drawn), the activation is -6.98% (inactive).

With `O=C(Nc1ccc(C(=O)OCc2cccc(C(=O)c3ccccc3)c2)cc1)c1ccccc1`, the activation is -0.837% (inactive).

Regarding `O=C(CSc1n[nH]c(-c2ccncc2)n1)Nc1ccccc1F`, the activation was 2.95% (inactive).

In the case of `Cc1ccc(NC(=O)CN2C(=O)/C(=C\c3ccccc3)SC2=S)cc1`, the activation was 1.06% (inactive).

Consider `COC(=O)C1=C(C)NC2=C(C(=O)CC(C)(C)C2)C1c1ccncc1` (stereo not drawn), for which the activation is -0.541% (inactive).

Consider `C[C@@H]1CN([C@@H](C)CO)C(=O)c2cccc(NS(=O)(=O)c3cccs3)c2O[C@@H]1CN(C)CC1CC1`, for which the activation was 1.15% (inactive).

For the molecule `C[C@@H]1CN([C@H](C)CO)C(=O)c2cccc(NC(=O)Nc3ccccc3)c2O[C@H]1CN(C)S(C)(=O)=O`, the activation was 0.424% (inactive).

On to `C[C@H]1CN([C@@H](C)CO)C(=O)Cc2cc(NC(=O)Nc3cccc4ccccc34)ccc2O[C@@H]1CN(C)S(=O)(=O)c1cn(C)cn1`, for which the activation is -0.329% (inactive).

For `CC(C)Cc1ccc(/C=C/C(=O)N2CCCC2)cc1`, the activation is -1.3% (inactive).

For `C[C@H]1CN([C@@H](C)CO)C(=O)c2cccc(NC(=O)C3CC3)c2O[C@@H]1CN(C)S(=O)(=O)c1ccc(F)cc1`, the activation was -0.218% (inactive).

In the case of `COc1ccc(CN(C)C[C@H]2Oc3c(NS(=O)(=O)c4ccc(C)cc4)cccc3C(=O)N([C@@H](C)CO)C[C@@H]2C)cc1`, the activation is -1.26% (inactive).

Regarding `COc1ccc(CN(C)C[C@@H]2Oc3ccc(NS(=O)(=O)c4ccc(F)cc4)cc3C(=O)N([C@@H](C)CO)C[C@@H]2C)cc1`, the activation is -1.17% (inactive).

In the case of `N#Cc1c(SCC(=O)Nc2ccc(F)cc2Cl)nc2c(c1C(F)(F)F)CCCCC2`, the activation is 0.417% (inactive).

On to `CC(=O)NCCc1nc2cc(NC(=O)c3ccccc3)ccc2n1C`, for which the activation was 2.35% (inactive).

As to `C[C@@H]1CN([C@@H](C)CO)C(=O)c2cc(NC(=O)CCCN(C)C)ccc2O[C@@H]1CN(C)Cc1ccncc1`, the activation is 0.414% (inactive).

For `CCOc1ccc(NC(=O)C(C)Sc2nnc(C)n2-c2ccccc2)cc1` (stereo not drawn), the activation is -0.74% (inactive).

Consider `C[C@@H]1CCCCO[C@@H](CN(C)C(=O)NC2CCCCC2)[C@@H](C)CN([C@H](C)CO)C(=O)c2cc(NC(=O)CCC(F)(F)F)ccc2O1`, for which the activation is -0.155% (inactive).

Turning to `COc1cc(OC)cc(C(=O)N2CCN=C2c2ccccc2)c1`, the activation is 0.604% (inactive).

Take `C[C@@H]1CN([C@@H](C)CO)C(=O)c2cc(NC(=O)Cc3ccccc3)ccc2O[C@H]1CN(C)Cc1ccc(Cl)c(Cl)c1`: the activation was -0.482% (inactive).

Regarding `Cc1ccccc1N=C(N)N=C(N)N`, the activation is -0.656% (inactive).

Turning to `C[C@@H]1CCCCO[C@H](CN(C)C(=O)C2CCCCC2)[C@@H](C)CN([C@H](C)CO)C(=O)c2cc(NC(=O)C3CCCCC3)ccc2O1`, the activation is -3.28% (inactive).

For the molecule `CC(=O)c1cccc(NC(=O)CN(C)S(=O)(=O)c2ccc3ccccc3c2)c1`, the activation was 0.81% (inactive).

As to `COc1ccccc1-n1c(N)cc(=O)nc1SCC(=O)Nc1ccc(Br)cc1`, the activation was 1.16% (inactive).

For the molecule `C[C@H](CO)N1C[C@H](C)[C@H](CN(C)S(=O)(=O)c2cccs2)Oc2ccc(NC(=O)Nc3ccccc3)cc2C1=O`, the activation was -1.39% (inactive).

`Cc1ccc(-c2noc(CSc3nnc(-c4cccs4)n3C)n2)cc1`: the activation is 0.512% (inactive).

As for `Cc1ccc(C)c(OCC(=O)Nc2ccccc2C#N)c1`, the activation was -3.9% (inactive).

On to `COc1ccc(S(=O)(=O)N(C)C[C@@H]2Oc3ccc(NS(=O)(=O)c4ccc(Cl)cc4)cc3C(=O)N([C@H](C)CO)C[C@H]2C)cc1`, for which the activation is -2.88% (inactive).

As to `O=C(OCC1OC(Oc2ccc(O)cc2COC(=O)C2(O)C(O)CCC(O)C2O)C(O)C(O)C1O)c1ccccc1` (stereo not drawn), the activation was -1.74% (inactive).

In the case of `C[C@@H]1CN([C@@H](C)CO)C(=O)c2cccc(NS(=O)(=O)c3ccc(Cl)cc3)c2O[C@@H]1CN(C)C(=O)Nc1ccccc1`, the activation is -0.568% (inactive).

As for `C[C@@H]1CN([C@H](C)CO)C(=O)Cc2cc(NC(=O)Cn3cnnn3)ccc2O[C@H]1CN(C)Cc1ccc(Cl)c(Cl)c1`, the activation is 1.08% (inactive).

`C[C@@H]1CN([C@@H](C)CO)C(=O)c2cccc(NS(=O)(=O)c3ccc(F)cc3)c2O[C@@H]1CN(C)Cc1ccc(C(=O)O)cc1`: the activation is 1.83% (inactive).

For `C[C@H]1CN([C@@H](C)CO)C(=O)c2cc(NS(=O)(=O)c3cccs3)ccc2O[C@@H]1CN(C)C(=O)Nc1cccc2ccccc12`, the activation is -0.392% (inactive).

In the case of `COc1ccc(NC(=O)Nc2ccc3c(c2)CC(=O)N([C@H](C)CO)C[C@H](C)[C@H](CN(C)Cc2ccncc2)O3)cc1`, the activation was 0.119% (inactive).

With `CC(=O)Nc1ccc(Nc2c3c4c(cccc4[nH]c2=O)C(=O)c2ccccc2-3)cc1`, the activation was -3.04% (inactive).

Turning to `Cc1noc(C)c1S(=O)(=O)Nc1ccc2c(c1)CC(=O)N([C@@H](C)CO)C[C@H](C)[C@@H](CN(C)S(=O)(=O)c1cn(C)cn1)O2`, the activation is 1.24% (inactive).

As for `C[C@H]1CN([C@@H](C)CO)C(=O)c2cccc(NS(=O)(=O)c3ccc(F)cc3)c2O[C@@H]1CN(C)C`, the activation was 0.422% (inactive).

On to `Cc1ccc(S(=O)(=O)Nc2ccc3c(c2)C(=O)N([C@H](C)CO)C[C@H](C)[C@H](CN(C)S(C)(=O)=O)O3)cc1`, for which the activation was 0.318% (inactive).

Consider `COc1ccc(NC(=O)Nc2cccc3c2O[C@H](CN(C)C(=O)Nc2ccc(F)cc2)[C@@H](C)CN([C@@H](C)CO)C3=O)cc1`, for which the activation is 1.83% (inactive).

In the case of `COc1ccc(NC(=O)N(C)C[C@@H]2OCCCC[C@@H](C)Oc3ccc(NC(=O)NC4CCCCC4)cc3C(=O)N([C@H](C)CO)C[C@@H]2C)cc1`, the activation is 0.764% (inactive).

Turning to `CCOc1ccc(NC(=O)CSc2nccc(C)n2)cc1`, the activation was 1.48% (inactive).

Take `Cc1ccc(C)c(NC(=O)CSc2nc(C)nc3sc(C)c(C)c23)c1`: the activation was 0.586% (inactive).

On to `CC(C)(C)c1ccc(S(=O)(=O)NCC(=O)Nc2ccc(F)cc2)cc1`, for which the activation is -2.51% (inactive).

Take `COC(=O)c1c(NC(=O)COc2ccc(C(C)C)c(C)c2)sc2c1CCC2`: the activation is 0.596% (inactive).

As for `O=S(=O)(c1ccccc1)c1nc(-c2ccccc2F)oc1NCc1cccnc1`, the activation was -0.501% (inactive).

For `COc1ccccc1N(CC(=O)Nc1ccc(C(F)(F)F)cc1)S(C)(=O)=O`, the activation is 0.0709% (inactive).

Consider `C[C@@H]1CN([C@H](C)CO)C(=O)c2cccc(NC(=O)c3ccncc3)c2O[C@@H]1CN(C)C`, for which the activation was 0.1% (inactive).

On to `Cc1ccc(S(=O)(=O)Nc2ccc3c(c2)CC(=O)N([C@H](C)CO)C[C@@H](C)[C@H](CN(C)S(=O)(=O)c2c(C)noc2C)O3)cc1`, for which the activation is 0.836% (inactive).

`O=C(NCc1ccccn1)C(=O)Nc1cccc(Cl)c1Cl`: the activation is 2.26% (inactive).

As to `COC1OC(O)C(O)C12CC[C@@]1(O2)[C@H](C)C[C@H]2OC(=O)[C@@]3(C)CCC[C@]1(C)C23` (stereo partly drawn), the activation is 0.449% (inactive).

Turning to `Cc1ccc(S(=O)(=O)CCC(=O)Nc2ccc(Cl)cc2)cc1`, the activation was 0.811% (inactive).

Take `Cc1ccc(C(=O)O)cc1S(=O)(=O)NCC1CCCO1` (stereo not drawn): the activation is -0.751% (inactive).

As for `COc1ccc(NC(=O)Nc2ccc3c(c2)CC(=O)N([C@@H](C)CO)C[C@H](C)[C@H](CN(C)C(=O)Nc2ccc4c(c2)OCO4)O3)cc1`, the activation is 0.0102% (inactive).

Regarding `COc1ccc2nc3c(nc2c1)C(=O)c1ccccc1C3=O`, the activation was 0.69% (inactive).

For the molecule `C[C@H](CO)N1C[C@H](C)[C@@H](CN(C)Cc2ccccc2)Oc2c(NC(=O)CCCCCC(=O)Nc3ccccc3N)cccc2C1=O`, the activation is -2.46% (inactive).

`Cc1ccc(S(=O)(=O)N(C)C[C@H]2Oc3ccc(NC(=O)Cc4cn(C)c5ccccc45)cc3CC(=O)N([C@@H](C)CO)C[C@H]2C)cc1`: the activation is -0.47% (inactive).

Consider `C/C=C(/C)C(=O)O[C@H]1CC(C)(C)C[C@H]2C3=CCC4[C@@]5(C)CC[C@H](O[C@@H]6O[C@H](C(=O)O)[C@@H](O[C@@H]7O[C@H](CO)[C@H](O)[C@H](O)[C@H]7O[C@@H]7O[C@H](CO)[C@@H](O)[C@H](O)[C@H]7O)[C@H](O)[C@H]6O[C@@H]6O[C@@H](C)[C@H](O)[C@@H](O)[C@H]6O)C(C)(C)C5CC[C@@]4(C)[C@]3(C)[C@@H](OC(C)=O)[C@@H](O)[C@@]12COC(C)=O` (stereo partly drawn), for which the activation was -14.9% (inactive).
